Consider one compound from PubChem BioAssay (EPA / NIEHS).

One may read the AC50 as the midpoint of the concentration-response curve, whichever way the signal moves.

Experiment [1] is described as follows: CCTE_Mundy_HCI_Cortical_Synap_Neur_Matur_SynapseCount: CCTE's Synaptogenesis and Neurite Maturation Assay in rat cortical cells for Synapse Count, Mundy Lab (AID 2284218). In outline:
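High-content imaging of synaptophysin puncta per MAP2-positive neuron (Hoechst nuclei) in rat cortical cells exposed DIV 7–12 after glial arrest with AraC at DIV 5; decrease relative to DMSO scored.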

A short description of experiment [2]: CCTE_Mundy_HCI_hN2_NOG_NeuriteCount: CCTE's Neurite Outgrowth Assay in human hN2 cells for Neurite Count, Mundy Lab (AID 2284219; active = hit-call score of the fitted dose curve at least 0.9, where 1 is the maximum). In outline: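 In this morphology assay, hNP1-derived neurons received test chemical 2 h post-plating and were fixed two days later in warm paraformaldehyde/sucrose containing Hoechst 33342. Neurites, labelled by rabbit anti-βIII-tubulin (1:800) and Alexa Fluor-488 (1:500), were counted automatically.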

Experiment [3] in a line: CCTE_Mundy_HCI_hN2_NOG_NeuriteLength: CCTE's Neurite Outgrowth Assay in human hN2 cells for Neurite Length, Mundy Lab (AID 2284220; active = hit-call score of the fitted dose curve at least 0.9, where 1 is the maximum). In a few lines: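 Plate hNP1-derived neurons, then add chemical 2 h later as a 1/10 dilution. Stain with anti-βIII-tubulin then Alexa Fluor-488 secondary, and image automatically to measure neurite length.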
A short description of experiment [4]: CCTE_Mundy_HCI_hN2_NOG_NeuronCount: CCTE's Neurite Outgrowth Assay in human hN2 cells for Neuron Count, Mundy Lab (AID 2284221; active = hit-call score of the fitted dose curve at least 0.9, where 1 is the maximum). In outline: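 Read-out is the number of betaIII-tubulin-positive neurons imaged by automated high-content analysis, with DMSO as negative control.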
Experiment [5] is described as follows: CCTE_Mundy_HCI_Cortical_Synap_Neur_Matur_NeuriteCount: CCTE's Synaptogenesis and Neurite Maturation Assay in rat cortical cells for Neurite Count, Mundy Lab (AID 2284222). In a few lines:
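In this multiplexed morphology readout, rat primary cortical neurons are fixed at DIV 12 following dosing at DIV 7 and stained for MAP2, synaptophysin and nuclei. High-content image analysis yields neurite count.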

Experiment [6] is described as follows: CCTE_Mundy_HCI_Cortical_Synap_Neur_Matur_CellBodySpotCount: CCTE's Synaptogenesis and Neurite Maturation Assay in rat cortical cells for Cell Body Spot Count, Mundy Lab (AID 2284223). In outline:
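High-content imaging counts synaptophysin puncta on neuronal cell bodies per neuron after MAP2/synaptophysin immunostaining. Rat primary cortical cells, glia arrested with AraC at DIV 5, were exposed DIV 7–12; signal decrease measured against DMSO.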

Experiment [7] can be described thus: CCTE_Mundy_HCI_hNP1_Pro_ResponderAvgInten: CCTE's Proliferation Assay in human neuroprogenitor cells, Mundy Lab (AID 2284224; active = hit-call score of the fitted dose curve at least 0.9, where 1 is the maximum). In outline: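 Proliferation was scored as BrdU labelling intensity in human neural progenitors derived from WA09 embryonic cells, measured 26.25 hours after chemical dosing. Activity was fitted relative to DMSO.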
A short description of experiment [8]: CCTE_Mundy_HCI_Cortical_NOG_NeuronCount: CCTE's Neurite Outgrowth Assay in rat cortical cells for Neuron Count, Mundy Lab (AID 2284236; active = hit-call score of the fitted dose curve at least 0.9, where 1 is the maximum;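 also: neurons counted by imaging betaIII-tubulin and Hoechst stained cortical cells; cells exposed to compound for about 48 hours before fixation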). In a few lines:
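Read-out: neuron number by high-content imaging of betaIII-tubulin (Alexa Fluor-488) and Hoechst-labelled rat primary cortical cells.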

Experiment [9] is described as follows: CCTE_Mundy_HCI_Cortical_NOG_BPCount: CCTE's Neurite Outgrowth Assay in rat cortical cells for Branch Point Count, Mundy Lab (AID 2284237).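 Also: branch points counted about two days after chemical exposure.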 In outline: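 Measured 50.33 h after dosing, this morphology endpoint uses rat primary cortical cultures labelled for betaIII-tubulin. Branch points are quantified by high-content imaging, with DMSO as negative control and baseline.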

The nature of experiment [10]: CCTE_Mundy_HCI_hNP1_Casp3_7: CCTE's Caspase-Glo 3/7 Assay in human neuroprogenitor cells for Apoptosis, Mundy Lab (AID 2284240). In outline: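 Apoptosis is scored by activated caspase-3/7 luminescence in WA09-derived neural progenitor cells, measured 26.5 h after chemical dosing. Values represent gain of signal relative to DMSO vehicle.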
Experiment [11] can be described thus: CCTE_Mundy_HCI_hNP1_CellTiter: CCTE's Cell Titer-Glo 2 Assay in human neuroprogenitor cells for Viability, Mundy Lab (AID 2284241; active = hit-call score of the fitted dose curve at least 0.9, where 1 is the maximum). In a few lines: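 Human neural progenitor cells (hNP1, WA09-derived) were plated on poly-L-ornithine/laminin and grown 40 to 44 hours at 37 °C, 5% CO2 before chemical addition. Twenty-four hours later, ATP was measured by CellTiter-Glo luminescence; loss of signal versus DMSO indicates reduced viability.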
For orientation: In ATP-based viability assays light output follows the ATP content of the culture.

Experiment [12] in a line: CCTE_Mundy_HCI_Cortical_Synap_Neur_Matur_NeuronCount: CCTE's Synaptogenesis and Neurite Maturation Assay in rat cortical cells for Neuron Count, Mundy Lab (AID 2284242; active = hit-call score of the fitted dose curve at least 0.9, where 1 is the maximum;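 also: hits reduce neuron count versus DMSO baseline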). In a few lines: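 Neuron counts come from automated high-content imaging of Hoechst nuclei and MAP2/synaptophysin immunostaining at DIV 12, with loss of signal judged against DMSO. Cultures of rat cortical cells had glial growth arrested by AraC at DIV 5; chemical exposure began DIV 7.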

A short description of experiment [13]: IUF_NPC2c_oligodendrocyte_migration_120hr: Leibniz Research Institute for Environmental Medicine (IUF) 120-hour Neural Progenitor Cell Migration Assay for Oligodendrocyte Migration (NPC2c) (AID 2284297).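 Also: O4-positive oligodendrocyte migration distance divided by radial glia migration distance.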 In a few lines:
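Exposure runs 5 days from differentiation onset at 37C, seven concentrations plus solvent control, DMSO at most 0.1%, applied to primary hNPC spheres on laminin. After fixation, O4 immunostaining gives oligodendrocyte distance from the sphere core, relative to radial glia migration.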

Experiment [14] is described as follows: IUF_NPC2a_radial_glia_migration_120hr: Leibniz Research Institute for Environmental Medicine (IUF) 120-hour Neural Progenitor Cell Migration Assay for Radial Glia Migration (NPC2a) (AID 2284298). In a few lines: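 Migration distance in um, sphere core edge to migration-area edge, derived by nuclei-density algorithm from Hoechst images after 120 h compound exposure. Primary hNPC spheres differentiated on poly-D-lysine/laminin in N2 medium, 37C; medium half-replaced day 3.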

Experiment [15] is described as follows: IUF_NPC2b_neuronal_migration_120hr: Leibniz Research Institute for Environmental Medicine (IUF) 120-hour Neural Progenitor Cell Migration Assay for Neuron Migration (NPC2b) (AID 2284300). In outline: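 TUBB3-positive neurons are imaged after 120 h of differentiation, and their mean distance from the sphere edge is normalised to radial glia migration. Single 0.3 mm fetal hNPC spheres on poly-D-lysine/laminin received 7 compound concentrations, ≤0.1% DMSO, refreshed at day 3.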

A short description of experiment [16]: IUF_NPC3_neuronal_differentiation_120hr: Leibniz Research Institute for Environmental Medicine (IUF) 120-hour Neuronal Differentiation Assay (NPC3) (AID 2284301). In a few lines: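 Value is percent TUBB3-positive neurons among Hoechst-stained nuclei in the migration area, scored by trained CNN after 120 h differentiation. Primary hNPC spheres on poly-D-lysine/laminin, N2 medium, continuous dosing from day 0, half-refeed day 3; DMSO reference.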

Experiment [17] in a line: IUF_NPC4_neurite_length_120hr: Leibniz Research Institute for Environmental Medicine (IUF) 120-hour Neuronal Morphology Assay for Neurite Length (NPC4) (AID 2284302). In outline: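 Neurite length, the mean in um across TUBB3-stained neurons, is derived by skeletonization of high-content images after 120 h differentiation. Compound exposure, 7 concentrations plus solvent control, ran from plating of hNPC spheres on poly-D-lysine/laminin, with medium half-replaced on day 3.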

A short description of experiment [18]: IUF_NPC5_oligodendrocyte_differentiation_120hr: Leibniz Research Institute for Environmental Medicine (IUF) 120-hour Oligodendrocyte Differentiation Assay (NPC5) (AID 2284304; active = hit-call score of the fitted dose curve at least 0.9, where 1 is the maximum;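 also: primary human fetal neural progenitor spheres plated to migrate and differentiate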). In outline:
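Oligodendrocyte differentiation scored as O4-positive cells, found by CNN image analysis, as percent of Hoechst-stained nuclei in the migration area. Scoring followed 5 days of exposure of plated hNPC neurospheres differentiating in DMEM/F12 N2 medium at 37C, with compound refreshed at day 3.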

A short description of experiment [19]: IUF_NPC4_neurite_area_120hr: Leibniz Research Institute for Environmental Medicine (IUF) 120-hour Neuronal Morphology Assay for Neurite Area (NPC4) (AID 2284305; active = hit-call score of the fitted dose curve at least 0.9, where 1 is the maximum). In outline: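 Neurite area (pixels, nuclei excluded) of TUBB3-positive neurons from hNPC spheres differentiating 5 days under continuous exposure at 37 C, 5% CO2. High-content imaging; loss of signal versus DMSO control across 7 concentrations.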

Experiment [20] is described as follows: IUF_NPC2-5_cytotoxicity_72hr: Cytotoxicity Assessment at 72 hours in the Leibniz Research Institute for Environmental Medicine (IUF) Neural Progenitor Cell Migration and Differentiation Assay for Cytotoxicity (NPC2-5) (AID 2284306; active = hit-call score of the fitted dose curve at least 0.9, where 1 is the maximum;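 also: LDH release into supernatant measured by resorufin fluorescence marking membrane damage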). In outline:
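Membrane-integrity cytotoxicity at 72 h, read as LDH-driven resorufin fluorescence in supernatant. hNPC spheres from fetal cortex differentiate on coated plates in N2 medium, 37C, 5% CO2; seven serial compound concentrations plus solvent control (DMSO ≤0.1%).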

A short description of experiment [21]: IUF_NPC2-5_cytotoxicity_120hr: Cytotoxicity Assessment at 120 hours in the Leibniz Research Institute for Environmental Medicine (IUF) Neural Progenitor Cell Migration and Differentiation Assay (NPC2-5) (AID 2284307; active = hit-call score of the fitted dose curve at least 0.9, where 1 is the maximum). In outline: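 Membrane-integrity loss measured as LDH activity in medium supernatant via resazurin-to-resorufin fluorescence after 120 h exposure. hNPC spheres from GW 16-19 fetal cortex differentiated on poly-D-lysine/laminin, 37C, medium half-refreshed day 3; seven concentrations, DMSO max 0.1%.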

Experiment [22] is described as follows: IUF_NPC2-5_cell_number_120hr: Cell Number Assessment at 120 hours in the Leibniz Research Institute for Environmental Medicine (IUF) Neural Progenitor Cell Migration and Differentiation Assay (NPC2-5) (AID 2284308).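 Also: count of Hoechst-stained nuclei in migration zone around plated human neural progenitor spheres.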 In a few lines:
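Counting of all Hoechst-stained nuclei in the migration area at 120 h, versus DMSO control. Primary hNPC spheres differentiated on poly-D-lysine/laminin in N2 medium at 37C, dosed from day 0 (7 concentrations, DMSO ≤0.1%), half-refed day 3.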

The nature of experiment [23]: IUF_NPC2-5_viability_120hr: Viability Assessment at 120 hours in the Leibniz Research Institute for Environmental Medicine (IUF) Neural Progenitor Cell Migration and Differentiation Assay (NPC2-5) (AID 2284312). In outline: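 Alamar blue resorufin fluorescence read after 5 days of differentiation, with compound present from day 0 and replenished at day 3. Primary hNPC spheres on laminin-coated plates, 37C; seven concentrations plus solvent control, fitted against DMSO.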

Molecules are shown by their SMILES. Inconclusive results are not listed. Calls of active or inactive are those of the source. The calls were made as follows, unless noted: active = hit-call score of the fitted dose curve at least 0.9, where 1 is the maximum; inactive = score below 0.9.

As to `O=[As]O`, the AC50 in experiment [1] is 5 µM (active); in experiment [2], 6.15 µM (active); in experiment [3], 5.09 µM (active); in experiment [4] it was 4.47 µM (active); in [5], 4.43 µM (active); in experiment [6], 5 µM (active). Moreover, the AC50 was 2.79 µM (active) in experiment [7]; 3.59 µM (active) in experiment [8]; 2.61 µM (active) in experiment [9]; 3.8 µM (active) in [10]; 6.1 µM (active) in experiment [11]; 2.74 µM (active) in experiment [12]. The concentration at half-maximal activity (AC50) in experiment [14] is 0.805 µM (active); in [17] it was 0.752 µM (active). In addition, the result in [13], in experiment [15], in experiment [16], in experiment [18], in [19] and in experiment [20] was inactive. Further, the compound was called inactive in [21], in experiment [22] and in [23].
